Results as given in ChEMBL document CHEMBL4513216, “Probing the Open Global Health Chemical Diversity Library for Multistage-Active Starting Points for Next-Generation Antimalarials” (ACS Infect Dis, 2020).
Out of some 65,000 compounds screened, about 2,100 (3.2%) showed an effect of 50% or more. The median lay at about -52%. Only a selection was taken, and strong results are over-represented in it overall.

test system: Plasmodium falciparum; assay: Screen against P. falciparum Asexual Blood Stage (ABS), at 5uM; assay type: functional, Dd2; conditions: tested at 5 uM

Row | SMILES | INHIBITION
1 | Cc1c(C)n(Cc2ccncc2)c2nc3c(c(N)c12)CCCCC3 | 21%
2 | CN(C)S(=O)(=O)N1CCC(Oc2cccnn2)CC1 | -57.2%
3 | CN(C)[C@@H]1CCN(C(=O)c2cccn2C)[C@H]1Cc1cnn(C)c1 | -109%
4 | COc1ccccc1OCCN1CCCCC1Cn1cncn1 (configuration not stated) | -9.63%
5 | Cc1nc(C(C)C)sc1C(=O)NCCn1nc2ccccn2c1=O | 59.1%
6 | CN1CCOCC2(CCCN(C(=O)c3ccc(-n4cccc4)cc3)C2)C1 (configuration not stated) | 28.9%
7 | N#Cc1cccnc1N1CCC(Nc2ccccc2)C1 (configuration not stated) | -76.7%
8 | CC(NCc1ccc(C(C)(C)C)cc1)c1ccc(S(C)(=O)=O)cc1 (configuration not stated) | -7.37%
9 | Cc1cc(C)nc(N(C)CCN(C)C2CCCC2)n1 | 28%
10 | COCCn1cncc1Cn1cccc(C(F)(F)F)c1=O | -90.4%
11 | CN1CC2(CCN(Cc3cccc(C#N)c3)CC2)CC1=O | -15.1%
12 | COc1ccc(-c2csc3c2c(N)nc(=O)n3CCN(C)C)cc1 | -27.7%
13 | Cc1cnc(C)c(Oc2ccc(Cl)c(CN3CCCC3)c2Cl)n1 | -31.4%
14 | COc1ccccc1OCCNCc1c(C(C)C)nn(C)c1N(C)C | 60.1%
15 | Cc1nc(CN2CCc3nc(NC(C)C)nc(C)c3C2)cs1 | -19.1%
16 | CN(Cc1ccccc1)S(=O)(=O)N1C[C@H](C2CC2)[C@@H](N)C1 | 58%
17 | COc1ccc2c(c1)C(=O)NC1(CC2)CCN(Cc2ccncc2)C1 (configuration not stated) | -28.2%
18 | Cc1ccc2c(c1)OCCCC2NCc1nnc2n1CCCCC2 (configuration not stated) | -139%
19 | CC(C)NC(=O)N1CCc2onc(C(=O)NCCN(C)C)c2C1 | -13.1%
20 | CC(CN1CCCC1=O)NC(=O)Nc1ccccc1Cn1cccn1 (configuration not stated) | -4.06%
21 | CN1CCN(Cc2cccnc2)C2(CCN(c3ncccn3)C2)C1=O (configuration not stated) | -162%
22 | CN(Cc1ccco1)C1CCC12CCN(C(=O)c1ccncc1)CC2 (configuration not stated) | 38.3%

Row | SMILES | INHIBITION
23 | Fc1ccc(CN2CCCC3(CCN(Cc4ncc[nH]4)C3)C2)cc1F (configuration not stated) | 60.9%
24 | Cc1cc(-c2cnc(N3CCCC(C)C3)nc2C(C)C)on1 (configuration not stated) | -127%
25 | c1cc(CNCCc2cn3ccccc3n2)c2c(c1)OCCCO2 | -57.2%
26 | CCNC(=O)[C@@H]1C[C@@H](N)CN1Cc1ccc2cccc(Cl)c2n1 | 31.4%
27 | c1cnc(N2CCC3(CC2)CC(NCC2CC2)c2ccccc23)nc1 (configuration not stated) | 54.2%
28 | O=C(N1CCOCC1)[C@@]12CCO[C@@H]1CCN(Cc1cccc(F)c1)C2 | -26.7%
29 | COc1cc(CNC(C)c2cccc(Cl)c2)cc(OC)c1OC (configuration not stated) | 63.5%
30 | Fc1ccc(CNCc2nnc3n2CC(C(F)(F)F)CC3)c(F)c1 (configuration not stated) | -35%
31 | COc1ccsc1C(=O)N1CCCC(n2cncn2)C1 (configuration not stated) | -121%
32 | Cc1nc(C)n(CC2CCCN2Cc2coc(-c3cccs3)n2)n1 (configuration not stated) | -63.6%
33 | CC(Cn1ccnc1)NC(=O)N1CCN(Cc2ccncc2)CC1 (configuration not stated) | -125%
34 | O=C(c1ccncc1)N1CCC2(CC1)CCN(C(=O)c1cccnc1)C2 | -57.2%
35 | Cn1ccnc1CN1CCC2(CC(=O)N(c3ccsc3)C2)C1 (configuration not stated) | -95.1%
36 | Cc1nc2c(c(NC3CC3)n1)CCN(C(=O)CCO)CC2 | -79.7%
37 | Cc1nc(C)n(C2CCCN(C(=O)COc3ccccc3)C2)n1 (configuration not stated) | -30.7%
38 | CN1CCN(Cc2ccccc2CNC(=O)c2ccc(Br)cc2F)CC1 | 48.8%
39 | O=S(=O)(c1ccccc1F)N1CCCC(c2nccs2)C1 (configuration not stated) | -129%
40 | Cc1n[nH]c(C)c1C1COCCN1C(=O)Cc1ccccc1F (configuration not stated) | -105%
41 | Cc1ccsc1C(Cc1ccccc1)NC(=O)CNC(=O)C1CC1 (configuration not stated) | 69.9%
42 | Cc1nn(CC(C)C)c(N(C)C)c1CNCc1cccc2c1OCO2 | 29.4%
43 | Cc1csc(CCCNC(C)CC(=O)Nc2ccc(F)cc2)n1 (configuration not stated) | 50.5%
44 | Cc1cc(C(=O)N(CCN(C)C)Cc2ccc(Cl)cc2)no1 | 53.4%

Row | SMILES | INHIBITION
45 | Cc1cc(-c2cccc3c2CCNC3)cnc1-n1cnnc1 | -24.9%
46 | Cc1cnn(CC(C)NCc2ccc(OCc3cccnc3)cc2)c1 (configuration not stated) | 36.7%
47 | COCCN1C[C@H]2[C@@H](C1)N(Cc1cnn(C)c1)CC[C@H]2OC | -59.7%
48 | Cc1ccc(=O)n(CC2(O)CCN(Cc3c(F)cccc3F)CC2)n1 | -42.4%
49 | CCS(=O)(=O)NC(CCSC)C(=O)Nc1cc(F)ccc1C (configuration not stated) | -26.6%
50 | CCNC(=O)O[C@H]1COCCN(c2nc3ccccc3s2)C1 | 54.8%
51 | CN1CCN(c2ccc(Cl)cc2NC(=O)c2ccco2)CC1 | 42%
52 | CCc1nc(CN2CCCC(N(C)CCc3cccs3)C2)no1 (configuration not stated) | 12.3%
53 | CN1CCN(c2ncc(-c3cnccn3)c([C@H]3CCCO3)n2)CC1 | -10.1%
54 | Cc1cccc(C(C(=O)N2CC(Oc3ccccc3F)C2)N(C)C)c1 (configuration not stated) | 2.84%
55 | CCOc1ccc(CNCCCn2ccnc2)cc1OC | -13.1%
56 | O=C(NCC1CC1)Nc1ccc(OCC(F)(F)F)nc1 | 52.7%
57 | CN(C)CC(C)(C)Cn1cnc(-c2ccccc2)c1-c1ncc[nH]1 | -81.8%
58 | Cc1oc(-c2ccsc2)nc1CN1CCCC(c2ccnn2C)C1 (configuration not stated) | -72.5%
59 | Cc1cc(C)cc(CN2CCN(Cc3cc(C#N)n(C)c3)CC2=O)c1 | 18.4%
60 | COc1c(CNC2CCOc3c(Cl)cccc32)c(C(C)C)nn1C (configuration not stated) | -60.2%
61 | CCc1n[nH]c(C2CN(C(=O)c3ccnc(N(C)C)c3)CCO2)n1 (configuration not stated) | -77.2%
62 | C=Cn1ncc(CN2C[C@@H]3CCCN3C[C@@H]2Cc2ccccc2)c1C | 25.8%
63 | Cc1cc(C)cc(C(=O)Nc2cccc(CN3CCCC3C(N)=O)c2)c1 (configuration not stated) | -76.3%
64 | O=C(CC1COCCN1S(=O)(=O)c1ccccc1)NCc1ccccn1 (configuration not stated) | -170%
65 | CCCN(CCC)c1ncc(S(=O)(=O)c2ccc(OC)cc2)c(N)n1 | 67.6%
66 | O=C(CN1C[C@@H]2CC[C@H]1CN(Cc1ccccn1)C2)NCc1cccs1 | 68.4%

Row | SMILES | INHIBITION
67 | CCN1CCO[C@@H]2CN(S(=O)(=O)c3cccs3)CC[C@@H]2C1 | 40.2%
68 | Cc1cc(C)c(CNC(=O)N(C)Cc2ccc3c(c2)OCO3)c(=O)[nH]1 | -71.6%
69 | CC(C)NCC1OCCc2cn(C)nc21 (configuration not stated) | -22.9%
70 | Cc1[nH]c2ccccc2c1-c1ccnc(N[C@@H](CO)C(C)C)n1 | -9.36%
71 | CC(C)(C)CC(=O)NC(C)(C(N)=O)c1cccc(Cl)c1 (configuration not stated) | -54.6%
72 | O=C(NC1CCCC1)c1cc2c(s1)CCN2C(=O)c1ccccc1 | -63.7%
73 | COc1ccc(C(C)Nc2cnn(C)c(=O)c2Cl)cc1OC (configuration not stated) | -40.4%
74 | OCCNc1nccc(-c2c[nH]nc2-c2ccncc2)n1 | -56.1%
75 | CN1CCN(Cc2ccccc2CNC(=O)c2cc(Cl)ccc2F)CC1 | 66.5%
76 | Cc1cc(Nc2ccc(F)cn2)cc(C2CCN(Cc3ncc[nH]3)C2)n1 (configuration not stated) | -49.2%
77 | Cn1ccnc1C(O)(CCNCc1ccco1)C(F)(F)F (configuration not stated) | 64.6%
78 | CCc1ccccc1OCC(=O)Nc1ccnc(OCCN(C)C)c1 | 59.7%
79 | O=C(c1cccc(Cn2ccnc2)c1)N1CCCC(n2cccn2)C1 (configuration not stated) | 61.4%
80 | Cc1nc(N2CCCC2)ncc1-c1cc(O)nc(N2CCOCC2)n1 | -32.6%
81 | CN1C(=O)CC(c2cnn(C)c2)C12CCN(C(=O)c1cscn1)CC2 (configuration not stated) | -21.4%
82 | Cc1nc(CN2CCC3(CC2)CC(=O)N(C)c2ccccc23)cs1 | -87.3%
83 | Cc1cc(C)c(CNC(=O)N2CCCC2c2cc(C)on2)c(=O)[nH]1 (configuration not stated) | -65.3%
84 | Cc1ccc(CN2CC[C@@H](O)[C@@H]2Cc2ccccc2)o1 | 51.6%
85 | COc1ccc(OCCN(C)c2cc(C)nc(N)n2)cc1 | 63.7%
86 | Cc1cc(C)n(CC(C)NCCn2nc(C)c(Cl)c2C)n1 (configuration not stated) | -48.1%
87 | Cn1cc(CCC(=O)N2C[C@@H]3CC[C@H]2CN(Cc2ccccc2)C3)cn1 | 14.3%
88 | Fc1cccc(CNCC2OCCc3cn(CC4CCOCC4)nc32)c1 (configuration not stated) | 17.8%

Row | SMILES | INHIBITION
89 | Cc1ccc2c(c1)OC(C)(C)CC2NC(=O)C1CCN(C)CC1 (configuration not stated) | 30.2%
90 | Cn1ccnc1CN1CCC2(CC1)COCCN(c1ncccn1)C2 | -9.16%
91 | Cc1oc(-c2cccc(F)c2F)nc1CN(C)CCO | -82.7%
92 | COCCN(CCOC)C(=O)c1cnn(C)c1C | -57.9%
93 | CNS(=O)(=O)c1cccc(C(C)NCc2ccco2)c1 (configuration not stated) | 2.96%
94 | CCCc1ccc2oc(C(=O)N3CCCN(C)CC3)c(C)c2c1 | -22.2%
95 | CC1(C(=O)NCCc2ccc(F)cc2)CCOCC1 | -16.2%
96 | Cc1csc(NC(=O)c2cnc(C3CCCN(C)C3)cn2)n1 (configuration not stated) | -212%
97 | c1ncn(CC2CCCN(Cc3nnc(C4CC4)o3)C2)n1 (configuration not stated) | -49%
98 | Cc1nc(C(=O)N(C)[C@@H]2CCC[C@@H](Oc3ccccc3)[C@@H]2O)co1 | -3.45%
99 | COC(=O)COc1cc(NCc2c(C)noc2C)c(Cl)cc1C | -49.6%
100 | CN(C)C[C@H]1OC[C@@H]2CCN(S(=O)(=O)c3ccc(F)cc3)C[C@@H]21 | 50.5%
101 | CN(C)CC1(O)CCCN(C(=O)Cc2ccc(Cl)c(Cl)c2)C1 (configuration not stated) | 58.9%
102 | Cn1cc(CN2CCc3nc(-c4ccccn4)nc(O)c3C2)cn1 | -3.83%
103 | C[C@@H]1CN(CCC(=O)N(C)Cc2ccccc2)C[C@@]1(O)C1CCC1 | 20.7%
104 | Cn1ccnc1CNC[C@H]1Cn2cc(-c3ccccc3)nc2CO1 | 56.4%
105 | CC(=O)N1CCCC1c1nnn2cc(-c3ccncc3)ccc12 (configuration not stated) | -69.2%
106 | O=C(c1ccc[nH]1)N1C[C@H](OCc2ccccn2)[C@H]2COC[C@H]21 | -89.2%
107 | Cc1nc(C(=O)NCCS(=O)(=O)N2CCCC2)cs1 | -31.8%
